Bioassay records: PubChem BioAssay, National Center for Advancing Translational Sciences (NCATS)
The list is not random: actives were taken first. Their share in the collection is about 1.1%.
MBNL1-CUG inh: MBNL1-poly(CUG) RNA binding inhibition; Q9NR56; Potency, µM (highest dose often 57.5 µM), for inactives: top-dose activity change, negative = inhibition, usual class: inhibitors; TR-FRET MBNL1-His/biotin-(CUG)12 binding, 665/545 ratio; 280,000 tested, 0.036% active; active means well fitted inhibition curve with a large enough effect in the signal ratio, with a control signal flat, not every such curve was filed as active; inconclusive means small, poorly fitted or top-dose-only effect, or effect the other way, or a change in a side signal; inactive means no such curve, though single readings can be large or run the other way; the % refers to the signal ratio; further: potency means the concentration at half of the fitted maximal effect; on the % scale 0 is the no-effect control and ±100 the full control effect
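MBNL1-His + Biotin-(CUG)12, cpd titration 92 nM–58 uM; Tb anti-His Ab 0.055 ng/ul, SA-XL665 5 nM (final); 60 min RT; ratiometric 665/545 nm, Ex 340 nm; normalized to buffer and full-complex controls.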
Mito fusion act: inhibitors of mitochondrial division or activators of mitochondrial fusion; S. cerevisiae fusion-defective mutant growth rescue, CellTiterGlo 48 h; Potency, µM (series often up to 46.1 µM), inactives show top-dose growth rescue (activation), hits mostly activators; 320,000 tested, 0.23% active; AID 485298; active means well fitted activation curve with a large enough effect; inconclusive means small, poorly fitted or top-dose-only effect; inactive means no such curve, though single readings can be large or run the other way; further: potency means the concentration at half of the fitted maximal effect; % of control where 0% means no effect; nearly all actives have a fitted effect of over 45% in size
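Luminescent cell viability in 1536-well qHTS format served as the measure of rescued growth in ts fusion-mutant S. cerevisiae cultured on non-fermentable YPEG for 48 hours at 37C.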
Six1-Eya2 blk: Six1/Eya2 interaction inhibition; 360,000 tested, 0.56% active; Q15475+O00167; AlphaScreen GST-Six1/His-Eya2 binding, biochemical; stronger effect = lower value; activity change, % (no concentration beside the values); further: on the % scale 0 is the no-effect control and ±100 the full control effect
Target sequence (O00167 whole entry, looked up): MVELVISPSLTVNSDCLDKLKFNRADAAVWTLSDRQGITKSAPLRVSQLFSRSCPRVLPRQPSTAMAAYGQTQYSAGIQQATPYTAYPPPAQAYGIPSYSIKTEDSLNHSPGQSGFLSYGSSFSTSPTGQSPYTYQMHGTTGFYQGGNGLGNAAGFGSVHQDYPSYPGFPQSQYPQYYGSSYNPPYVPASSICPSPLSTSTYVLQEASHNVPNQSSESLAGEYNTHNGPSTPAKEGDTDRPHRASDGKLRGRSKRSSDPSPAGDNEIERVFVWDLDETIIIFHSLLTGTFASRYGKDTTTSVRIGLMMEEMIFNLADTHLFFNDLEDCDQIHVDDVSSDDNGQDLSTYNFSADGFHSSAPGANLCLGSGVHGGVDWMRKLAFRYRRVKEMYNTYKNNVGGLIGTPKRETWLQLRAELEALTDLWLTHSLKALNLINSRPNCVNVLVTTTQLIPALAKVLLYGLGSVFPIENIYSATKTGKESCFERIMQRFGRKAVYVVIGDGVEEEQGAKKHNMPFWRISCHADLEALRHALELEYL
Target sequence (Q15475 whole entry, looked up): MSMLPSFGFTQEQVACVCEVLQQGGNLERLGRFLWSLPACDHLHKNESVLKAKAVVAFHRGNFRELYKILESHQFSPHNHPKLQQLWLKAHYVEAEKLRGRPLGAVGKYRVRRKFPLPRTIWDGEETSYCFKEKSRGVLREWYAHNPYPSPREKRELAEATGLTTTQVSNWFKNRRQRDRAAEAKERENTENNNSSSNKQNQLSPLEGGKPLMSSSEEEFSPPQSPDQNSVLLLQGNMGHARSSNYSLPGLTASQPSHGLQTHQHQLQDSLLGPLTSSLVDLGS
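AlphaScreen luminescence read after one hour at 37 °C in darkness. Pin-transferred compounds met GST-Six1 and His-Eya2 protein (5X stock 250 nM/500 nM) plus glutathione donor and Ni-chelate acceptor beads (5X, 50 ug/mL).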
CtBP-E1A blk: CtBP/E1A binding inhibition. AlphaScreen GST-E1A/His-CtBP binding, 1536-well; stronger effect = lower value. activity change, % (concentration not given with the values). AID 651724. 340,000 tested, 0.49% active; further: on the % scale 0 is the no-effect control and ±100 the full control effect
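AlphaScreen with 125 nM GST-E1A and 125 nM His-CtBP (5X stocks) in Tris pH 8.0, 300 mM NaCl, BSA, Tween 20, TCEP. Compounds preincubated 2 h at 37 deg C, then glutathione donor/nickel acceptor beads added for 1 h at 37 deg C in dark.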
uPA generation: inhibitors of cell surface uPA generation. cell surface uPA generation assay, qHTS. Potency, µM (doses to about 38.3 µM), for inactives: at the top dose activity change, negative = inhibition, most hits filed as inhibitors. 330,000 tested, 0.31% active. AID 540303; active means well fitted inhibition curve with a large enough effect; inconclusive means small, poorly fitted or top-dose-only effect; inactive means no such curve, though single readings can be large or run the other way; tested in mouse RAW 264.7 cells; further: potency means the concentration at half of the fitted maximal effect; on the % scale 0 is the no-effect control and ±100 the full control effect; nearly all actives have a fitted effect of over 55% in size
* marks the source's active call; other numbers are inactive results; ? = inconclusive; nt = no result shown; [ ] = another dose, or the depositor's remark. Unless noted, no stated cut-off is given here; in the data, active means activity change below about -65%; inconclusive means mostly about -30% to -63%; inactive means weaker than that.

SMILES	MBNL1-CUG inh	Mito fusion act	Six1-Eya2 blk	CtBP-E1A blk	uPA generation
Cc1ccc(OCc2nc(C#N)c(NCc3ccc4c(c3)OCO4)o2)cc1	-4.8%	8.91µM*	-28.6	-15.6	3.1%
CN1C(=O)C2C=CC1C1C(=O)N(c3ccccc3)C(=O)C21 (stereo not given)	-18.4%	6.31µM*	-0.6	3.7	2.1%
COc1cc(/C=C2\SC(=Nc3ccc(O)cc3)NC2=O)cc(OC)c1OC	-0.1%	-2.0%	-11.0	-6.2	-5.0%
Oc1c(C(c2ccccc2Cl)N2CCCC2)ccc2cccnc12 (stereo not given)	7.5%	2.5%	?	nt	7.94µM*
Cc1cc(C)cc(NC(=O)Nn2cnnc2)c1	?	2.2%	-1.8	-2.0	0.4%
C=CCn1c(NC(=O)c2ccco2)c(S(=O)(=O)c2ccccc2)c2nc3ccccc3nc21	28.2%	5.8%	nt	nt	nt
CCN(CC)C(=O)c1oc2ccc(S(=O)(=O)N3CCCCCC3)cc2c1C	-0.9%	3.4%	-1.1	-25.7	?
CNC(=O)OC1CC2CC1[C@H]1CCCCN1C2=O (stereo not given in full)	nt	nt	-0.1	10.2	nt
CN(C)S(=O)(=O)c1ccc(Cl)c(NC(=O)CN2C(=O)NC(C)(C3CC3)C2=O)c1 (stereo not given)	-3.1%	5.2%	0.7	3.7	5.62µM*
CC(=O)c1ccc2c(c1)N(Cc1ccccc1)C(=O)C(C)S2 (stereo not given)	nt	nt	0.8	4.5	nt
Cc1cccc(-n2c(SCC(=O)Nc3ncc(Cl)cc3Cl)nc3ccccc32)c1	-4.6%	22.4µM*	-1.1	-0.8	-14.6%
COc1cc(NC(=O)C2CCCN(S(=O)(=O)c3ccc4c(c3)CCCN4C(C)=O)C2)cc(OC)c1 (stereo not given)	4.0%	10.9%	?	-65.1*	9.6%
CN(C)c1ccc(-n2cccc2)cc1	-7.2%	4.0%	-67.9*	?	1.4%
Cn1cc([N+](=O)[O-])c(C(=O)Nc2sc3c(c2C#N)CCC3)n1	?	11.2µM*	-5.5	nt	-9.6%
COc1ccc(C(=O)c2[nH]c(N)c(C(=O)NCCc3c[nH]c4ccccc34)c2-c2ccc(Cl)c(F)c2)cc1	nt	nt	-18.0	-15.4	nt
COc1ccc([C@H]2CC(=O)C[C@@H](CCn3nnc4ccccc43)O2)cc1	nt	nt	-2.5	8.8	nt
CN=c1scc(-c2ccccc2F)n1/N=C/c1ccc[nH]1	10.1%	-3.1%	-28.3	-24.2	-10.4%
CCCCN1C(=O)C(=O)N(CC(=O)Nc2ccccc2C(=O)OCC)C1=O	0.2%	4.0%	0.0	-97.7*	-4.2%
COc1cccc(C(NC(C)=O)c2ccc3cccnc3c2O)c1 (stereo not given)	11.5%	8.4%	-66.8*	-91.3*	-14.0%
CC(=O)NC(c1cc(F)c2cccnc2c1O)C(C)C (stereo not given)	nt	-6.2%	nt	nt	nt
COc1cc(NCCCCCCN)c2ncccc2c1OC	nt	nt	?	-70.9*	-12.0%
O=c1nccc(N/N=C/c2ccccc2O)[nH]1	?	-11.0%	-75.0*	-92.2*	0.1%
Cc1nc(Nc2ccc(Cl)c(Cl)c2)sc1C(/C=C/c1ccc2c(c1)OCO2)=NNc1ccc([N+](=O)[O-])cc1[N+](=O)[O-]	nt	nt	-3.9	3.9	6.7%
COc1ccc(C(=O)C(C)C(C)=O)c(OCc2ccccc2)c1OC (stereo not given)	nt	nt	14.2	-10.1	4.6%
CC(C)(C)[C@H]1C=C(C(=O)NCc2nc3ccccc3[nH]2)O[C@@H](OCCCCO)C1	2.8%	5.62µM*	-4.0	1.7	10.1%
SMILES	MBNL1-CUG inh	Mito fusion act	Six1-Eya2 blk	CtBP-E1A blk	uPA generation
CCOc1ccc2c(c1)c(N=NC(N)=S)c(O)n2C	?	3.8%	?	?	4.2%
CCOc1ccccc1-n1c(SCC(N)=O)nnc1-c1ccccc1	5.2%	2.1%	3.3	3.9	nt
Cc1cc(C(C)(C)C)cc(C)c1C[n+]1ccc2ccccc2c1	11.5%	-15.9%	3.8	5.2	4.47µM*
Cc1cccc(NC(=S)c2nc3ccccc3s2)c1	0.7%	-7.7%	-75.4*	-80.7*	1.1%
O=C(Nc1ccc(Cl)cc1)c1csc([C@@H]2O[C@H](CO)[C@@H](O)[C@H]2O)n1	nt	nt	-1.1	0.5	nt
Cc1cccc(NC(=S)Nc2cccc(C)n2)n1	-5.5%	-0.9%	-9.6	-6.1	3.2%
Cn1nccc1NC(=O)Nc1ccccc1	?	-7.6%	7.0	-4.1	3.1%
CCc1c(C(=O)NCCc2ccc(N3CCCCC3)cc2)[nH]c2ccc(Cl)cc12	nt	-21.5%	nt	nt	nt
COc1ccccc1-c1csc(C(NC(C)=O)c2ccccc2)n1 (stereo not given)	nt	nt	16.3	23.7	nt
O=C(Nc1ccccc1)O/N=C/c1ccc(F)cc1	-3.5%	-3.8%	12.9	nt	7.08µM*
CC(C)c1nc(SCC(=O)Nc2ccc(C(=O)O)cc2)c2c3c(sc2n1)CCCC3	-0.6%	-51.8%	-82.6*	-15.9	nt
CC(=O)OCC(=O)C1CCC2C3CC=C4CC(O)CCC4(C)C3CCC12C (stereo not given)	nt	3.16µM*	-0.2	4.9	20.6%
CN(C)CCCN1C(=O)c2cccc3c(Br)ccc(c23)C1=O	?	-3.1%	-12.4	4.4	7.94µM*
O=C(Nc1ccccc1-c1ccccc1)c1ccccc1	-0.5%	2.1%	-1.6	nt	-13.3%
Cc1nc2ccccc2nc1N/N=C/c1ccc(O)cc1	nt	1.0%	-23.4	-7.2	?
COC(=O)N/N=C/c1cc([N+](=O)[O-])cc(Br)c1O	?	5.3%	-8.0	9.1	0.0%
O=c1ccc(N=Nc2ccccc2)ccc1O	?	21.0%	?	?	-4.2%
COC(=O)c1sc(=S)sc1C(=O)OC	11.4%	-6.7%	-89.4*	12.8	-24.4%
COc1ccc(-c2ccc(C(=O)Nc3cc(OC)c(OC)c(OC)c3)c3occc23)c(C)c1	nt	nt	-13.6	1.4	nt
